PTHR1 ag = agonists of human PTHR1 parathyroid hormone receptor. Q03431. HEK293 GP2 PTHR1 cells, GloSensor cAMP luminescence, 1 h. Potency, µM (series often up to 115 µM), for the others: top-dose activation, hits mostly activators. actives 0.075% (n = 410,000); note: nearly all actives have a fitted effect of over 55% in size
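HEK-293-derived GP2 cells expressing PTHR1 and a GloSensor cAMP reporter, 3,000/well, plated overnight, given luciferin plus IBMX (each 0.5 mM as added) for 1 h at 37 °C, then compound for 1 h at 37 °C. Luminescence was read after 15 min at room temperature.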
GLP1R cytotox = cytotoxic in the GLP-1 receptor inverse agonist counter-screen; HEK293 cAMP-luciferase reporter cells, luminescence, 24 h; Potency, µM (series often up to 38.3 µM), inactives show top-dose activity change, negative = inhibition, most hits filed as inhibitors; actives 0.13% (n = 410,000);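 note: loss of luciferase light is scored as toxicity; % is set by controls: 0 for no effect and ±100 for the full control effect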
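Step one: seed cells (200 cells/uL, DMEM with 10% Nu serum, 1% pen-strep). Step two: 12-hour incubation at 37 deg C. Step three: pin 23 nL compound, incubate 24 hr. Step four: add luciferase reagent, read luminescence 12 min later.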
GLP1R inv ag = acts as inverse agonist at human GLP-1 receptor | P43220 | actives 1.6% (n = 410,000) | Potency, µM (titrated, usually from 38.3 µM), for the others: at the highest dose activity change, negative = inhibition, actives largely listed as inhibitors | AID 624417 | HEK293 GLP-1R CRE-luciferase, luminescence, 24 h; GLP-1R form is constitutively active; note: % is set by controls: 0 for no effect and ±100 for the full control effect; nearly all actives have a fitted effect of over 55% in size
Target sequence (P43220 whole entry, looked up): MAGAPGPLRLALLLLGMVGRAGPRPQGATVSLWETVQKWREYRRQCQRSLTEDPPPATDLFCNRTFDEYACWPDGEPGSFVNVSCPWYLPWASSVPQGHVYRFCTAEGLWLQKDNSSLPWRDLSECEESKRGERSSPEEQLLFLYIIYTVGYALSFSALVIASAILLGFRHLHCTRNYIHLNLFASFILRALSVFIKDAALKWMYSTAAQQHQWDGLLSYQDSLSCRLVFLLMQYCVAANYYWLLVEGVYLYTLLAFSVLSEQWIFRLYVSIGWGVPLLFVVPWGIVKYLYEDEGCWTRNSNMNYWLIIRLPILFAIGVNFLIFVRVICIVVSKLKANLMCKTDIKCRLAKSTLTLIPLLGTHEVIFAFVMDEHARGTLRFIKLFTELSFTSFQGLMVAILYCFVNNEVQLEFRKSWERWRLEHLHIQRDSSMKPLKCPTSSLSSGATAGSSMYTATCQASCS
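Cells are plated, allowed 12 hours at 37 deg C, then treated with compounds for 24 hr before luciferase detection reagent is added and luminescence is read after 12 min at room temperature. The HEK293 line carries constitutively active GLP-1R with a cAMP-responsive reporter.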
GLP-1R agonist = activates the human GLP-1 receptor | P43220 | HEK293 GLP-1R CRE-luciferase, luminescence, 4-6 h; cells express a hypersensitive GLP-1R form | Potency, µM (top dose mostly 45.6 µM), without a hit: at the top dose activation, actives largely listed as activators | actives 0.007% (n = 380,000) | AID 624172; note: % of control where 0% means no effect
Active calls of the source: *; [ ] = remark or other dose. Most compounds without a hit are left out; they make up all but 1.7% or so of the library. Calls come from the whole dose curve; as a rule, active = well fitted curve in the direction sought with a large enough effect; inconclusive = small, poorly fitted or top-dose-only effect, or another doubt; inactive = no such curve, though single readings can be large; an effect the other way counts as inactive or inconclusive. Potency is the fitted concentration of half-maximal effect.

How did COC(=O)c1cc(CSC(=N)N)ccc1OCCC(C)C do in these assays?
PTHR1 ag: inactive; GLP1R cytotox: inconclusive; GLP1R inv ag: 10µM*; GLP-1R agonist: 14%

How did O=C(c1cc(-c2ccccc2)nc2ccccc12)N1CCc2ccccc2C1 do in these assays?
PTHR1 ag: inactive; GLP1R cytotox: -19%; GLP1R inv ag: 11µM*; GLP-1R agonist: -12%

How did C[C@@](Cc1ccccc1)(NC(=O)CN)c1ccccc1 do in these assays?
GLP-1R agonist: 1%

What do the screens show for `CC(C)c1nn2c(=O)cc(COC(=O)CNC(=O)c3ccccc3Cl)nc2s1`?
PTHR1 ag: -4%; GLP1R cytotox: 1%; GLP1R inv ag: 7%

Results for CC(=O)c1ccc(NC(=O)COC(=O)c2ccccc2N=Nc2ccc(N(C)C)cc2)cc1 ?
PTHR1 ag: inactive; GLP1R cytotox: 10µM*; GLP1R inv ag: 43%; GLP-1R agonist: 7%

What do the screens show for `CCN1CCN(c2ncc3c(n2)CCN(Cc2cc(Br)cs2)C3)CC1`?
PTHR1 ag: -28%; GLP1R cytotox: 12%; GLP1R inv ag: 4.5µM*

How did Cc1cc(C)nc(-n2nc(C)cc2NC(=O)CN2CCc3ccccc3C2)n1 do in these assays?
PTHR1 ag: inactive; GLP1R cytotox: 5µM*; GLP1R inv ag: inconclusive; GLP-1R agonist: 10%

How did CCOC(=O)c1ccc(Nc2nc3nonc3nc2Nc2cccc(C)c2C)cc1 do in these assays?
PTHR1 ag: -35%; GLP1R cytotox: inconclusive; GLP1R inv ag: 2.8µM*

What do the screens show for `Cc1ccc(SCc2cn3ccccc3n2)cc1`?
PTHR1 ag: -11%; GLP1R cytotox: inconclusive; GLP1R inv ag: inconclusive; GLP-1R agonist: 11%

How did CN(Cc1ccc(Cl)cc1)C(=O)CNC(=O)C12CC3CC(CC(C3)C1)C2 do in these assays?
PTHR1 ag: -41%; GLP1R cytotox: -1%; GLP1R inv ag: 8.9µM*; GLP-1R agonist: 4%

How did CC1(C)Cc2c(C#N)c(SCCOc3ccccc3)nc(N3CCOCC3)c2CO1 do in these assays?
PTHR1 ag: -50%; GLP1R cytotox: -21%; GLP1R inv ag: 13µM*; GLP-1R agonist: 2%

What do the screens show for `O=C(Cn1c(=O)n(-c2ccccc2Cl)c(=O)c2sc3ccccc3c21)N1CCCC1`?
PTHR1 ag: -95%; GLP1R cytotox: -2%; GLP1R inv ag: 10%; GLP-1R agonist: -2%

Results for CCCCCCN1C[C@@H](n2cc(-c3ccc(F)cc3)nn2)[C@H](O)C[C@@H]1c1ccc(OC)cc1 ?
PTHR1 ag: -61%; GLP1R cytotox: inconclusive; GLP1R inv ag: 3.2µM*; GLP-1R agonist: -2%

What do the screens show for `CCN(CC(O)COCc1ccc(Cl)cc1)C1CCCCC1` (stereo unspecified)?
PTHR1 ag: inactive; GLP1R cytotox: 19%; GLP1R inv ag: -40%; GLP-1R agonist: 0%

What do the screens show for `COC(=O)C1C(=O)C2=C(CC1C)NC(C)=C(C(=O)OC1CCCCC1)C2c1ccc(N(C)C)cc1` (stereo unspecified)?
PTHR1 ag: -5%; GLP1R cytotox: -16%; GLP1R inv ag: 10µM*; GLP-1R agonist: 0%

What do the screens show for `Cc1ccc(C(=O)N2c3ccc(C)cc3C(C)(c3ccccc3)CC2(C)C)cc1` (stereo unspecified)?
PTHR1 ag: -17%; GLP1R cytotox: 7%; GLP1R inv ag: inconclusive

Results for CCOC(=O)c1c(Nc2ccc(C)cc2)nnc(-c2ccccc2)c1-c1ccccc1 ?
PTHR1 ag: -21%; GLP1R cytotox: 0%; GLP1R inv ag: 11µM*; GLP-1R agonist: -3%

What do the screens show for `Cc1cc(SCC(=O)NC2(C#N)CCCCC2)nc2c(C)cccc12`?
PTHR1 ag: inactive; GLP1R cytotox: -8%; GLP1R inv ag: 10µM*; GLP-1R agonist: 2%

What do the screens show for `COc1ccccc1NC(=O)C(C)N(C)CCOc1ccccc1` (stereo unspecified)?
PTHR1 ag: -24%; GLP1R cytotox: 20%; GLP1R inv ag: 11µM*; GLP-1R agonist: 17%

Results for CCCC(=O)N(CCN(Cc1ccccc1)C(=O)CCC)Cc1ccccc1 ?
PTHR1 ag: -83%[57.5 µM]; GLP1R cytotox: -24%; GLP1R inv ag: 13µM*; GLP-1R agonist: 1%

Results for CC(C)=CCC/C(C)=C\CC/C(C)=C\CC/C=C(\C)CC/C=C(\C)CCC=C(C)C ?
GLP-1R agonist: -5%

Results for CCOC(=O)CNc1ncc([N+](=O)[O-])cc1C#N ?
PTHR1 ag: inactive; GLP1R cytotox: -4%; GLP1R inv ag: 25%; GLP-1R agonist: 0%

Results for Cc1cc(F)ccc1NC(=O)c1c(C)oc2c1C1=NCCN1C=N2 ?
PTHR1 ag: inactive; GLP1R cytotox: 2%; GLP1R inv ag: 2%

Results for O=C(Cc1ccccc1)Nc1ccccc1Sc1ccccc1 ?
PTHR1 ag: -30%; GLP1R cytotox: 31%; GLP1R inv ag: 11µM*; GLP-1R agonist: 3%

What do the screens show for `Cc1ccc(-n2[nH]c(=O)c3cccnc32)cc1`?
PTHR1 ag: -11%[57.5 µM]; GLP1R cytotox: 4%; GLP1R inv ag: -4%; GLP-1R agonist: -2%

Results for CCN(Cc1ccc(OC)c(F)c1)C(=O)C1CCCO1 (stereo unspecified) ?
PTHR1 ag: inactive; GLP1R cytotox: -19%; GLP1R inv ag: -11%; GLP-1R agonist: 6%

Results for CN(C)CCCn1c(=O)n(CCc2ccccc2)c(=O)c2c3c(sc21)CCCCC3 ?
PTHR1 ag: -17%; GLP1R cytotox: 20%; GLP1R inv ag: inconclusive; GLP-1R agonist: 11%

What do the screens show for `CC(C)CC(=O)NC(=S)Nc1ccc(N2CCN(C(=O)c3cccs3)CC2)cc1`?
PTHR1 ag: -10%; GLP1R cytotox: 0%; GLP1R inv ag: 10µM*; GLP-1R agonist: 11%

How did COc1ccc(/C=N\NC(=O)c2ccccc2Br)cc1COc1ccc(F)cc1 do in these assays?
PTHR1 ag: -4%; GLP1R cytotox: 14%; GLP1R inv ag: 21%; GLP-1R agonist: -3%

What do the screens show for `CS(=O)(=O)N1CCc2cc(C(=O)Nc3ccc(Cl)c(C(F)(F)F)c3)ccc21`?
PTHR1 ag: -24%; GLP1R cytotox: inconclusive; GLP1R inv ag: 10µM*
